In PubChem BioAssay (Tox21):
Results filed as inconclusive are left out. The source made the active and inactive calls. Unless noted, the call rests on the fitted dose curve; in most records, active means well fitted curve in the direction sought with a large enough effect in the repeat runs; inconclusive means weak or mixed curves; inactive means no such curve, though single readings can be large; an effect the other way counts as inactive or inconclusive.

How the values were obtained:
[1] = target: Retinoic acid receptor RXR-alpha (Homo sapiens) (UniProt P19793); test: qHTS assay to identify small molecule agonists of the RXR signaling pathway (AID 1159527; calls by dose curve; further: nearly all actives have a fitted effect of over 35% in size)
Chain of Retinoic acid receptor RXR-alpha (Homo sapiens) (P19793 whole entry, looked up): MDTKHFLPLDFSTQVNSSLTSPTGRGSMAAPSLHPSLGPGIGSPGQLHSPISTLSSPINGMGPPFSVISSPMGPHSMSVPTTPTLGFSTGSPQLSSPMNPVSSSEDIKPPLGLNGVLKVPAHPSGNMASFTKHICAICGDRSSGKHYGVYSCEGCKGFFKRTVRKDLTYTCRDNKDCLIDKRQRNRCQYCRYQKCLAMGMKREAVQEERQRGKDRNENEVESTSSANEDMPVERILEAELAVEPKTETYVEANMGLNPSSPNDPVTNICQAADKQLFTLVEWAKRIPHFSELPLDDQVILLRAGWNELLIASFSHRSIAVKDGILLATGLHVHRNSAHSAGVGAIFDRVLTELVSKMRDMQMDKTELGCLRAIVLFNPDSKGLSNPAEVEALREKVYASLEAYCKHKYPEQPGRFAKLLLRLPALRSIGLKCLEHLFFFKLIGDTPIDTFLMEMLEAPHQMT
Method in brief: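 Reporter activation is measured as beta-lactamase activity via FRET substrate cleavage (emission 460/530 nm) in HEK 293T cells expressing an RXR-alpha-driven bla construct, following 16 hr compound exposure at 37 C.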

[2] = qHTS assay to identify small molecule agonists of the RXR signaling pathway - cell viability counter screen (AID 1159529); further: series mostly up to about 77 µM; nearly all actives have a fitted effect of over 50% in size
Method in brief: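 Tox21 10K compounds were tested for cytotoxicity against GeneBLAzer RXR-alpha HEK 293T cells grown in 2% charcoal-stripped FBS. Exposure lasted 16 hr at 37 C, 5% CO2; viability read by CellTiter-Glo luminescence.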

[3] = qHTS assay to identify small molecule antagonists of the retinoid acid receptor (RAR) signaling pathway - cell viability counter screen (AID 1159551); further: nearly all actives have a fitted effect of over 35% in size
Method in brief: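 Cytotoxicity counter screen in C3RL4 cells: 6 h compound exposure with 1 uM retinol (final), viability from cellular ATP by luminescence.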

[4] = qHTS assay to identify small molecule antagonists of the retinoic acid receptor (RAR) signaling pathway (AID 1159552; further: nearly all actives have a fitted effect of over 50% in size)
Method in brief: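 Overnight-plated C3RL4 reporter cells get compound, then retinol to 1 uM final; plates sit 6 hr at 37 C, 5% CO2. A luciferase reagent is added and light output recorded after 30 min at room temperature.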

[5] = qHTS assay to identify small molecule agonists of the retinoic acid receptor (RAR) signaling pathway (AID 1159553)
Method in brief: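 Agonist activity was scored in C3RL4 cells bearing a retinoic acid response element luciferase construct. Cells were treated with compounds for 6 hr at 37 C, and luciferase signal was measured as luminescence.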

[6] = qHTS assay to identify small molecule antagonists of the estrogen related receptor (ERR) signaling pathway from Tox21 library - cell viability counter screen (AID 1224834); further: nearly all actives have a fitted effect of over 30% in size
Method in brief: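 Cytotoxicity of test substances is gauged in the same ERR cells used for the antagonist screen, after 17.5 h of compound treatment at 37 C, by CellTiter-Fluor fluorescence measured after 30 min.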

[7] = target: Luciferin 4-monooxygenase (Photinus pyralis) (UniProt P08659); test: qHTS assay to identify small molecule inhibitors of firefly luciferase (AID 1224835); further: series mostly up to about 120 µM; nearly all actives have a fitted effect of over 25% in size
Chain of Luciferin 4-monooxygenase (Photinus pyralis) (P08659 whole entry, looked up): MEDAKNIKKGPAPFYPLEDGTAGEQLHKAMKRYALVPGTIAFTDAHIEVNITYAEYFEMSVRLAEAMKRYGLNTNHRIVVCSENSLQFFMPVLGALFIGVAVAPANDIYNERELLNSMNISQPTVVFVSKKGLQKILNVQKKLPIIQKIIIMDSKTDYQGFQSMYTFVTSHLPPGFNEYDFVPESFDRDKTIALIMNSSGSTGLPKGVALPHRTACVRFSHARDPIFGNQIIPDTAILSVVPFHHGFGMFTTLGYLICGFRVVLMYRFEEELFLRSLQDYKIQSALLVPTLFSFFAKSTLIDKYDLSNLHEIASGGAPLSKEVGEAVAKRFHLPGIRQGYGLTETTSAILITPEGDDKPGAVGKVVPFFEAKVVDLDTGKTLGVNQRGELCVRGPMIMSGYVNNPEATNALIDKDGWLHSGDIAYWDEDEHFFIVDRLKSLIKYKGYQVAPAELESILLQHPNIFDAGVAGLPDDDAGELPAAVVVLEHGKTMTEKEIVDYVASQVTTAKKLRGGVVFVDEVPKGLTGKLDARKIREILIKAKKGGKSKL
Method in brief: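 Quantitative HTS format; KM concentrations of both substrates. Purified P. pyralis FLuc activity quantified from luminescence images.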

[8] = qHTS assay to identify small molecule agonists of the constitutive androstane receptor (CAR) signaling pathway - cell viability counter screen (AID 1224836); further: series mostly up to about 92 µM; nearly all actives have a fitted effect of over 45% in size
Method in brief: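 Fluorescence from CellTiter-Fluor indicates live cells after 23 h exposure. The human hepatoma line expresses hCAR and a CYP2B6-2.2kb reporter. Incubation medium contains 0.75 uM PK11195 (final).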

[9] = qHTS assay to identify small molecule antagonists of the constitutive androstane receptor (CAR) signaling pathway - cell viability counter screen (AID 1224837); further: series mostly up to about 92 µM; nearly all actives have a fitted effect of over 45% in size
Method in brief: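 Multiplexed cytotoxicity read-out for the CAR antagonist screen: double-stable HepG2-CYP2B6-hCAR cells co-treated with 50 nM CITCO (final) and compound over 15 concentrations, incubated 23 hr, then assessed by CellTiter-Fluor fluorescence.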

[10] = target: Nuclear receptor subfamily 1 group I member 3 (Homo sapiens) (UniProt Q14994); test: qHTS assay to identify small molecule antagonists of the constitutive androstane receptor (CAR) signaling pathway (AID 1224838); further: nearly all actives have a fitted effect of over 40% in size
Chain of Nuclear receptor subfamily 1 group I member 3 (Homo sapiens) (Q14994 whole entry, looked up): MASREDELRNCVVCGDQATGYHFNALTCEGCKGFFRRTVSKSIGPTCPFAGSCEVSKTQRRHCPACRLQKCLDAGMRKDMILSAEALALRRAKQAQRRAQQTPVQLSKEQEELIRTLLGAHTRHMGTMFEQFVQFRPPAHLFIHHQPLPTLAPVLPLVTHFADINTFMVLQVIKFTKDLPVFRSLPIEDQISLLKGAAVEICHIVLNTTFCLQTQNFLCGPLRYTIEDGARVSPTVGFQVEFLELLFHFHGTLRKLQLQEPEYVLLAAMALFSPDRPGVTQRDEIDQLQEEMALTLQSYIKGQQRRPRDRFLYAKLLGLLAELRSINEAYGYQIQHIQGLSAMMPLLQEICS
Method in brief: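 Compounds were titrated across 15 concentrations onto HepG2 cells double-stably expressing hCAR and a CYP2B6-2.2kb reporter, together with 50 nM CITCO (final). After 24 h at 37 C, luciferase activity was measured by luminescence.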

[11] = target: Nuclear receptor subfamily 1 group I member 3 (Homo sapiens) (UniProt Q14994); test: qHTS assay to identify small molecule agonists of the constitutive androstane receptor (CAR) signaling pathway (AID 1224839);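 further: HepG2 cells stably carrying human CAR and a CYP2B6 luciferase reporter; series mostly up to about 92 µM; nearly all actives have a fitted effect of over 15% in size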
Method in brief: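 Stable hCAR/CYP2B6-2.2kb HepG2 line in DMEM with 10% FBS; compounds (15 concentrations) and 0.75 uM PK11195 final, 24 h at 37 C/5% CO2, then ONE-Glo luminescence after 30 min.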

[12] = qHTS assay to identify small molecule antagonists of the estrogen related receptor signaling pathway with the pleiotropic PPARgamma coactivator (PGC) from Tox21 10K library - cell viability counter screen (AID 1224840; active means well fitted cell-killing curve with a large enough effect in the repeat runs, not every such curve was filed as active; further: nearly all actives have a fitted effect of over 40% in size)
Method in brief: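 Step one, plate 2,000 PGC/ERR cells per well; step two, incubate 6 h at 37 C/5% CO2; step three, pin-transfer compounds; step four, incubate 17.5 h; step five, add CellTiter-Fluor and read fluorescence after 30 min.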

[13] = qHTS assay to identify small molecule antagonists of the estrogen related receptor signaling pathway with the pleiotropic PPARgamma coactivator (PGC) from Tox21 10K library (AID 1224841; call rule not given here; further: series mostly up to about 92 µM; actives are mostly falling curves and most rising ones were filed inactive; nearly all actives have a fitted effect of over 50% in size)
Method in brief: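 Antagonism in this quantitative HTS is taken from loss of luciferase signal in PGC/ERR cells. Cells (2,000/well) are treated with compounds in DMSO after a 6 h settling period and read by One-Glo luminescence after 18 h.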

[14] = qHTS assay to identify small molecule agonists of the estrogen related receptor signaling pathway with the pleiotropic PPARgamma coactivator (PGC) from Tox21 10K library (AID 1224842); further: nearly all actives have a fitted effect of over 15% in size
Method in brief: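 PGC/ERR reporter cells (NTP line) were seeded 2,000 per well, rested 6 h at 37 C/5% CO2, then pin-dosed with compounds in DMSO for 18 h at 37 C; luciferase read by One-Glo luminescence after 30 min at room temperature.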

[15] = target: Thyrotropin receptor (Homo sapiens) (UniProt P16473); test: qHTS assay to identify small molecule agonists of the thyroid stimulating hormone receptor (TSHR) signaling pathway (AID 1224843; calls by dose curve; further: nearly all actives have a fitted effect of over 45% in size)
Chain of Thyrotropin receptor (Homo sapiens) (P16473 whole entry, looked up): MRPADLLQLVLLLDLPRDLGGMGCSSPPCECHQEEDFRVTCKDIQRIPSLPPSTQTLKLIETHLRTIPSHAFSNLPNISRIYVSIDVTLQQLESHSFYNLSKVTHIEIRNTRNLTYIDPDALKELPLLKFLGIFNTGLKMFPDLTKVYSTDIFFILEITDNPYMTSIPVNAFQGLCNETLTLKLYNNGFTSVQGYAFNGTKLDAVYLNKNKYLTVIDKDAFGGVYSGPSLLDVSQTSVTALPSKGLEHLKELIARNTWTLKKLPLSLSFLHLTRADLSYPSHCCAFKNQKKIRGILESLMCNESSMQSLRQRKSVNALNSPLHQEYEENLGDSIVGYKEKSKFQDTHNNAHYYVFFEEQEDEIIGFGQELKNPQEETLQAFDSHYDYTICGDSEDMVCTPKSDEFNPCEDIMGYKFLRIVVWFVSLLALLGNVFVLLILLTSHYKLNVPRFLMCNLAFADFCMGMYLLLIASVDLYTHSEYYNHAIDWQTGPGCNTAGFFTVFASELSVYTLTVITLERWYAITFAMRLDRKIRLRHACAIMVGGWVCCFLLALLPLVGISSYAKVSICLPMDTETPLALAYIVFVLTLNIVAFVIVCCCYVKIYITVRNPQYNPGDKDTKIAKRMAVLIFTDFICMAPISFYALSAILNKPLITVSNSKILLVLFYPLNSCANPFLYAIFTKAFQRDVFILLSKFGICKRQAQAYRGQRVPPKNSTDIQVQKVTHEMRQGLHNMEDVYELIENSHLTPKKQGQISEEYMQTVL
Method in brief: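 TSHR-expressing HEK293 cells (800 per well) were exposed to compounds for 30 min at room temperature. cAMP was then detected by HTRF competition with cAMP-d2 and anti-cAMP cryptate, read after 1 h at room temperature. Fifteen concentrations, triplicate.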
On the % scale 0 is the no-effect control and ±100 the full control effect.

COC(=O)NN
inactive: Potency [1] | Potency [2] | outcome [3] | Potency [4] | Potency [5] | Potency [6] | Potency [7] | Potency [8] | Potency [9] | Potency [10] | Potency [11] | Potency [12] | Potency [13] | outcome [14] | Potency [15]

CCCCCCCCCCCCCC=O
inactive: activation [1] 0.369% [at 6.98 µM] | activity change, negative = cytotoxicity [2] 1.55% [at 6.97 µM] | activity change, negative = cytotoxicity [3] 4.56% [at 8.39 µM] | activity, negative = inhibition [4] -4.55% [at 8.39 µM] | activation [5] 1.59% [at 8.36 µM] | viability change, negative = cytotoxic [6] 1.13% [at 8.39 µM] | activity change, negative = inhibition [7] 3.28% [at 10.5 µM] | viability change, negative = cytotoxic [8] -0.0726% [at 8.39 µM] | activity change, negative = cytotoxicity [9] 6.66% [at 8.39 µM] | activity, negative = inhibition [10] -13.4% [at 8.39 µM] | activation [11] -0.0217% [at 8.39 µM] | viability change, negative = cytotoxic [12] 5.18% [at 8.39 µM] | activity, negative = inhibition [13] 11.8% [at 8.39 µM] | activation [14] -0.504% [at 8.39 µM] | activation [15] 4.61% [at 8.39 µM]

CC(C)(C)NCCNC(C)(C)C
inactive: Potency [1] | Potency [2] | outcome [3] | Potency [4] | Potency [5] | Potency [6] | Potency [7] | Potency [8] | Potency [9] | Potency [10] | Potency [11] | Potency [12] | Potency [13] | outcome [14] | Potency [15]

NS(=O)(=O)c1ccc(C(=O)O)cc1
inactive: Potency [1] | Potency [2] | outcome [3] | Potency [4] | Potency [5] | Potency [6] | Potency [7] | Potency [8] | Potency [9] | Potency [10] | Potency [11] | Potency [12] | Potency [13] | outcome [14] | Potency [15]

OCCOc1ccc(OCCO)cc1
inactive: Potency [1] | Potency [2] | outcome [3] | Potency [4] | Potency [5] | Potency [6] | Potency [7] | Potency [8] | Potency [9] | Potency [10] | Potency [11] | Potency [12] | Potency [13] | outcome [14] | Potency [15]

C1OCOCO1
inactive: Potency [1] | Potency [2] | outcome [3] | Potency [4] | Potency [5] | Potency [6] | Potency [7] | Potency [8] | Potency [9] | Potency [10] | Potency [11] | Potency [12] | Potency [13] | outcome [14] | Potency [15]

Cc1cnc(NS(=O)(=O)c2ccc(N)cc2)nc1
inactive: Potency [1] | Potency [2] | outcome [3] | Potency [4] | Potency [5] | Potency [6] | Potency [7] | Potency [8] | Potency [9] | Potency [10] | Potency [11] | Potency [12] | Potency [13] | outcome [14] | Potency [15]

C=CCCCCCCCCC=O
inactive: Potency [1] | Potency [2] | outcome [3] | Potency [4] | Potency [5] | Potency [6] | Potency [7] | Potency [8] | Potency [9] | Potency [10] | Potency [11] | Potency [12] | Potency [13] | outcome [14] | Potency [15]

CN(C)CCCSc1ccccc1NC(=O)/C=C/c1ccccc1
inactive: Potency [1] | Potency [2] | outcome [3] | Potency [4] | Potency [5] | Potency [6] | Potency [7] | Potency [8] | Potency [9] | Potency [10] | Potency [11] | Potency [12] | Potency [13] | outcome [14] | Potency [15]

CN1C(=O)N(C)C(O)C1O (stereo not given)
inactive: Potency [1] | Potency [2] | outcome [3] | Potency [4] | Potency [5] | Potency [6] | Potency [7] | Potency [8] | Potency [9] | Potency [10] | Potency [11] | Potency [12] | Potency [13] | outcome [14] | Potency [15]

CC(NC(CCc1ccccc1)C(=O)O)C(=O)N1C(=O)N(C)CC1C(=O)O (stereo not given)
inactive: Potency [1] | Potency [2] | outcome [3] | Potency [4] | Potency [5] | Potency [6] | Potency [7] | Potency [8] | Potency [9] | Potency [10] | Potency [11] | Potency [12] | Potency [13] | outcome [14] | Potency [15]

CC(C)=CCCC(C)CC(=O)O (stereo not given)
inactive: Potency [1] | Potency [2] | outcome [3] | Potency [4] | Potency [5] | Potency [6] | Potency [7] | Potency [8] | Potency [9] | Potency [10] | Potency [11] | Potency [12] | Potency [13] | outcome [14] | Potency [15]

CC/C=C\CC/C=C/C(OCC)OCC
inactive: Potency [1] | Potency [2] | outcome [3] | Potency [4] | Potency [5] | Potency [6] | Potency [7] | Potency [8] | Potency [9] | Potency [10] | Potency [11] | Potency [12] | Potency [13] | outcome [14] | Potency [15]

COc1c(N2C[C@@H]3CCCN[C@@H]3C2)c(F)cc2c(=O)c(C(=O)O)cn(C3CC3)c12
inactive: Potency [1] | Potency [2] | outcome [3] | Potency [4] | Potency [5] | Potency [6] | Potency [7] | Potency [8] | Potency [9] | Potency [10] | Potency [11] | Potency [12] | Potency [13] | outcome [14] | Potency [15]

CC1(C)C(O)C(C)(C)C1O (stereo not given)
inactive: Potency [1] | Potency [2] | outcome [3] | Potency [4] | Potency [5] | Potency [6] | Potency [7] | Potency [8] | Potency [9] | Potency [10] | Potency [11] | Potency [12] | Potency [13] | outcome [14] | Potency [15]

CCCc1cc(C(N)=S)ccn1
inactive: Potency [1] | Potency [2] | outcome [3] | Potency [4] | Potency [5] | Potency [6] | Potency [7] | Potency [8] | Potency [9] | Potency [10] | Potency [11] | Potency [12] | Potency [13] | outcome [14] | Potency [15]

C=C[Si](OC(=C)C)(OC(=C)C)OC(=C)C
inactive: Potency [1] | Potency [2] | outcome [3] | Potency [4] | Potency [5] | Potency [6] | Potency [7] | Potency [8] | Potency [9] | Potency [10] | Potency [11] | Potency [12] | Potency [13] | outcome [14] | Potency [15]
